Source: PubChem
ELG1 repair inh = qHTS screen for small molecules that inhibit ELG1-dependent DNA repair in human embryonic kidney (HEK293T) cells expressing luciferase-tagged ELG1; actives 2.3% (n = 330,000); Potency, µM (series often up to 46.1 µM), inactives show top-dose activity change, negative = inhibition, hits mostly inhibitors; AID 504467, 2011; HEK293T ELG1-luciferase reporter, luminescence, 16 h; DNA damage induced by 5-fluorouridine; further: on the % scale 0 is the no-effect control and ±100 the full control effect; nearly all actives have a fitted effect of over 55% in size
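Quantitative HTS, concentration-response format. 2,000 cells/well co-treated with 5-fluorouridine and compound, 16 hr in 5% CO2 at 37 °C; ONE-Glo luminescence read after 30 min.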
NPC1 promoter act = qHTS Assay for NPC1 Promoter Activators | Huh7 NPC1 promoter luciferase reporter, 24 h | Potency, µM (titrated, usually from 9.22 µM), without a hit: at the highest dose activation, hits mostly activators | actives 2.4% (n = 320,000) | AID 485313, 2010; further: % of control where 0% means no effect; nearly all actives have a fitted effect of over 60% in size
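Stable NPC1-promoter luciferase Huh7 line; cpd (DMSO) 24 h, 37 °C, 5% CO2; Amplite luciferase reagent 10 min RT; luminescence readout. qHTS format.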
FLuc counter = qHTS profiling assay for firefly luciferase inhibitor/activator using purifed enzyme and Km concentrations of substrates (counterscreen for miR-21 project). purified FLuc, Km substrates, luminescence inhibition. Potency, µM (series often up to 57.5 µM), without a hit: top-dose activity change, negative = inhibition, usual class: inhibitors. actives 6.9% (n = 360,000);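 further: plate controls were vehicle for no effect and reference inhibitor for full effect; nearly all actives have a fitted effect of over 55% in size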
Target sequence (P08659 whole entry, looked up): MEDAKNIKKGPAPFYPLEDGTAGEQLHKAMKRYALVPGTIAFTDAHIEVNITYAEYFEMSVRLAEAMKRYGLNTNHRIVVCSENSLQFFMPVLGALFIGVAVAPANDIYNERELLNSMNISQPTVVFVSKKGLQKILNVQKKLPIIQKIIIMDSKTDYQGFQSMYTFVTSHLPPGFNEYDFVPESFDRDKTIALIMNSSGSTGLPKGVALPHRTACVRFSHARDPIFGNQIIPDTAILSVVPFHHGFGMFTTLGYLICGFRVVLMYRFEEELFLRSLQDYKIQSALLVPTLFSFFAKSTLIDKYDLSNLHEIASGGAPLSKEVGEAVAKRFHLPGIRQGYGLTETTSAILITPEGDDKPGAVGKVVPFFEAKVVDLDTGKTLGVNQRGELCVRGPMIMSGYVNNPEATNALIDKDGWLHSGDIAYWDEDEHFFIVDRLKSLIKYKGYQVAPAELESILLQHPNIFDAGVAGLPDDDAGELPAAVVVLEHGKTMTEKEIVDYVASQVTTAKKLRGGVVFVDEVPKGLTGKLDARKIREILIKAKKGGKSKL
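Purified P. pyralis luciferase, 10 nM final, with Km-level 10 uM D-luciferin and 10 uM ATP in 50 mM Tris acetate pH 7.5, 10 mM Mg acetate, 0.01% Tween-20, 0.05% BSA; 6-point qHTS titration about 60 µM downward; luminescence read.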
SMN2 splice up = qHTS Assay for Enhancers of SMN2 Splice Variant Expression. HEK293 SMN2-luciferase splicing reporter, luminescence, 30-36 h. Potency, µM (series often up to 46.1 µM), for inactives: top-dose activity change, positive = activation, hits mostly activators. actives 2.8% (n = 210,000). AID 1458, 2008; further: % of control where 0% means no effect; nearly all actives have a fitted effect of over 55% in size
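HEK293 cells carry an SMN2 […]–luciferase reporter in which exon 7 inclusion puts luciferase in frame. Cells were plated 10-12 h before compound addition, then incubated 30-36 h at 37C. ONE-Glo luminescence was read; sodium butyrate at 4.5 mM final served as control.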
ELG1 genotoxic = qHTS screen for small molecules that induce genotoxicity in human embryonic kidney (HEK293T) cells expressing luciferase-tagged ELG1. HEK293T ELG1-luciferase reporter, luminescence, 16 h. Potency, µM (doses to about 46 µM), without a hit: top-dose activity change, positive = activation, most hits filed as activators. actives 1.3% (n = 330,000); further: % of control where 0% means no effect; nearly all actives have a fitted effect of over 60% in size
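HEK293T cells expressing luciferase-tagged ELG1 were treated with compound or DMSO for 16 hr at 37°C. Luciferase activity was then read after 30 min with ONE-Glo at room temperature; rising signal flags genetic stress.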
Rab9 promoter act = qHTS Assay for Rab9 Promoter Activators | Huh7 Rab9 promoter-luciferase reporter, luminescence, 24 h | Potency, µM (series often up to 9.22 µM), for the others: top-dose activation, negative = inhibition, usual class: activators | actives 2.8% (n = 320,000) | AID 485297, 2010; further: % of control where 0% means no effect; nearly all actives have a fitted effect of over 60% in size
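Steps: seed 1500 Huh7 Rab9-luc cells per well, rest 2 h at 37 °C; add compound in DMSO; incubate 24 h; add luciferase reagent, 10 min ambient; read luminescence.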
* marks the source's active call; other numbers are inactive results; [ ] = dose if it differs, or a comment. The list is not random: actives were taken first. Their share in the collection is about 9.4%. The call rests on the fitted dose curve; in most records, active means well fitted curve in the direction sought with a large enough effect; inconclusive means small, poorly fitted or top-dose-only effect, or another doubt; inactive means no such curve, though single readings can be large; an effect the other way counts as inactive or inconclusive. Potency means the concentration at half of the fitted maximal effect.

For COc1ccc(NC(=O)N2CCN(S(=O)(=O)c3ccc4c(ccn4C)c3)CC2)cc1OC the results were FLuc counter 0%.
CC(C)(C)c1ccc(O)c(CN(Cc2cc(C(C)(C)C)ccc2O)c2ccccc2)c1 was read as SMN2 splice up -2%[9.22 µM].
Screening Cc1c(Cl)c([N+](=O)[O-])nn1Cc1ccc(C(=O)NN)o1 returned ELG1 repair inh 5%, NPC1 promoter act -3%, FLuc counter 1%, ELG1 genotoxic 1% and Rab9 promoter act -4%.
For Cc1nc2sc3c(c2c(=O)n1N)CCC3 the results were ELG1 repair inh 0%, NPC1 promoter act 0%, FLuc counter 7%, SMN2 splice up 19%, ELG1 genotoxic 6% and Rab9 promoter act 1%.
For CCn1c(CNC(=O)c2ccc(OC)cc2)nnc1SCC(=O)Nc1ccccc1 the results were FLuc counter -11% and SMN2 splice up -2%.
CCN1C/C(=C/c2cccs2)c2nc3ccccc3c(C(=O)O)c2C1 was read as ELG1 repair inh -8%, NPC1 promoter act 0%, FLuc counter 0%, ELG1 genotoxic 0% and Rab9 promoter act -1%.
Screening Cc1c2c(nc3ccccc13)CCC(C(C)(C)C)C2 (configuration not stated) returned ELG1 repair inh inconclusive, NPC1 promoter act 23%, FLuc counter 12µM*, SMN2 splice up inconclusive, ELG1 genotoxic 15% and Rab9 promoter act 19%.
O=C(O)[C@@H]1[C@@H]2O[C@H]([C@@H](Br)[C@H]2Br)[C@H]1C(=O)O was read as SMN2 splice up 5%[9.22 µM].
For Cn1c(-c2nnn(-c3ccc(F)cc3)n2)cc2ccccc21 the results were ELG1 repair inh inconclusive, NPC1 promoter act inconclusive, FLuc counter 1.3µM*, ELG1 genotoxic 5.2µM* and Rab9 promoter act 4µM*.
Cn1nc(-c2ccc(N3CCOCC3)c(NS(=O)(=O)c3ccccc3)c2)c2ccccc2c1=O was read as ELG1 repair inh inconclusive, NPC1 promoter act -8%, FLuc counter 9%, SMN2 splice up inconclusive, ELG1 genotoxic 13µM* and Rab9 promoter act -3%.
`Cc1oc(-c2ccc(C(=O)N(C)Cc3ccccc3)cc2)nc1CN1CCc2ccccc21` gave FLuc counter -5%.
O=C(CSC1=Nc2ccccc2C2=NC(Cc3ccccc3)C(=O)N12)Nc1ccccc1F (configuration not stated) was read as FLuc counter -2%.
CC(=O)Oc1ccc(C(=O)Nc2ccc3c(c2)OCCO3)cc1 was read as ELG1 repair inh inconclusive, NPC1 promoter act 1µM*, FLuc counter 11µM*, ELG1 genotoxic inconclusive and Rab9 promoter act 1.6µM*.
Screening CCc1ccc(-c2csc(NC(=O)C3=NN(c4ccccc4)C(=O)CC3)n2)cc1 returned ELG1 repair inh inconclusive, NPC1 promoter act 1%, FLuc counter 6µM*, SMN2 splice up -43%, ELG1 genotoxic -1% and Rab9 promoter act -14%.
Screening CC(=O)c1cccc(NC(=O)COc2ccccc2C(=O)c2cc(C#N)c(=O)n(C3CCCCC3)c2)c1 returned ELG1 repair inh 10µM*, NPC1 promoter act -6%, FLuc counter -1%, SMN2 splice up 3%, ELG1 genotoxic -2% and Rab9 promoter act 1%.
O=C(Oc1ccccc1Cl)c1cc(-c2ccc3c(c2)OCCO3)on1 was read as FLuc counter 2.7µM*.
